For orientation: inhibition means how much of the control response was suppressed.

Structures are written as SMILES. In all, about 1,100 compounds went through this assay and about 1,000 (91%) were called active.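 The calls were made as follows: active = inhibition above 3 SD of the buffer control wells (cut at about 41% in these data); inactive = the rest.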 The set was probably picked from earlier hits. Not all results are given here.

This assay in a line: reduced carbachol calcium response, RGS4-induced M3R cells, confirmation, RGS4 activator project, cell-based, HEK293 M3R/RGS4 inducible, calcium flux, duplicate (AID 602282).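 Also: signal is the integrated peak-minus-minimum Fluo4 fluorescence over baseline ratio.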 To be noted: carbachol calcium flux Fluo4, at 10 µM, active compounds read high. (A change in cytosolic calcium serves as a functional read-out for many receptors and channels.)
For the compound `C=CC12CN(C)[C@@H]3C4CO[C@H](C[C@H]41)[C@]1(C(=O)Nc4ccccc41)[C@@H]32` (some centres not stated), the inhibition was 84% (active).
Take `CC(C)Oc1cccc(C(=O)C2CCCN(C3CCOCC3)C2)c1` (configuration not stated): the inhibition was 42.5% (active).

The values are drawn from PubChem BioAssay AID602282 (Johns Hopkins Ion Channel Center, 2012).
